# Experimental data taken from the supplement of paper PMC8728848.
# This is one part of a sample in which the strongest signals are shown more often than they occur.
# Columns and labels:
# Test in all cases: glycan array binding signal (z-score within array); higher = stronger binding
# Details in all cases: glycan notation: IUPAC condensed, linker removed
# [1] = tested on: Gal(b1-4)GlcNAc(a1-6)Gal(b1-4)GlcNAc
# How it was run: (§1)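 Glycan array data came from 3228 arrays in the Consortium for Functional Glycomics database, and only arrays with an available protein sequence were kept. Glycan names were put into IUPAC-condensed notation, and columns mapping to the same glycan were averaged. The binding signal is a within-array Z-score, averaged across arrays of one protein sequence run at different concentrations or buffers and across linkers. A negative Z-score can be read as non-binding.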
# [2] = tested on: Gal(b1-4)GlcNAc(b1-2)Man(a1-3)[Man(a1-6)]Man(b1-4)GlcNAc(b1-4)GlcNAc
# How it was run: as §1
# [3] = tested on: Gal(b1-4)GlcNAc(b1-2)Man(a1-6)[GlcNAc(b1-2)Man(a1-3)]Man(b1-4)GlcNAc(b1-4)GlcNAc
# How it was run: as §1
# [4] = tested on: Gal(b1-4)GlcNAc(b1-2)[Gal(b1-4)GlcNAc(b1-6)]Man(a1-6)[Gal(b1-4)GlcNAc(b1-2)Man(a1-3)]Man(b1-4)GlcNAc(b1-4)[Fuc(a1-6)]GlcNAc
# How it was run: as §1
# [5] = tested on: Gal(b1-4)GlcNAc(b1-2)[Gal(b1-4)GlcNAc(b1-6)]Man(a1-6)[GlcNAc(b1-4)][Gal(b1-4)GlcNAc(b1-2)[Gal(b1-4)GlcNAc(b1-4)]Man(a1-3)]Man(b1-4)GlcNAc(b1-4)[Fuc(a1-6)]GlcNAc
# How it was run: as §1
# [6] = tested on: Gal(b1-4)GlcNAc(b1-3)Gal(b1-4)GlcNAc(b1-3)Gal(b1-4)GlcNAc(b1-2)[Gal(b1-4)GlcNAc(b1-3)Gal(b1-4)GlcNAc(b1-3)Gal(b1-4)GlcNAc(b1-6)]Man(a1-6)[Gal(b1-4)GlcNAc(b1-3)Gal(b1-4)GlcNAc(b1-3)Gal(b1-4)GlcNAc(b1-2)Man(a1-3)]Man(b1-4)GlcNAc(b1-4)[Fuc(a1-6)]GlcNAc
# How it was run: as §1
# Gal(b1-4)GlcNAc(b1-2)Man = tested on: Gal(b1-4)GlcNAc(b1-2)Man
# How it was run: as §1
# [7] = tested on: Gal(b1-4)GlcNAc(b1-2)[Gal(b1-4)GlcNAc(b1-6)]Man(a1-6)[Gal(b1-4)GlcNAc(b1-2)Man(a1-3)]Man(b1-4)GlcNAc(b1-4)GlcNAc
# How it was run: as §1
# [8] = tested on: Gal(b1-4)GlcNAc(b1-3)Gal(b1-4)GlcNAc(b1-3)Gal(b1-4)GlcNAc(b1-2)Man(a1-3)[Gal(b1-4)GlcNAc(b1-3)Gal(b1-4)GlcNAc(b1-3)Gal(b1-4)GlcNAc(b1-2)Man(a1-6)]Man(b1-4)GlcNAc(b1-4)GlcNAc
# How it was run: as §1
# [9] = tested on: Gal(b1-4)GlcNAc(b1-3)Gal(b1-4)GlcNAc(b1-3)Gal(b1-4)GlcNAc(b1-2)Man(a1-3)[Gal(b1-4)GlcNAc(b1-3)Gal(b1-4)GlcNAc(b1-3)Gal(b1-4)GlcNAc(b1-2)Man(a1-6)]Man(b1-4)GlcNAc(b1-4)[Fuc(a1-6)]GlcNAc
# How it was run: as §1
# [10] = tested on: Gal(b1-4)GlcNAc(b1-3)Gal(b1-4)GlcNAc(b1-3)Gal(b1-4)GlcNAc(b1-3)Gal(b1-4)GlcNAc(b1-2)Man(a1-3)[Gal(b1-4)GlcNAc(b1-3)Gal(b1-4)GlcNAc(b1-3)Gal(b1-4)GlcNAc(b1-3)Gal(b1-4)GlcNAc(b1-2)Man(a1-6)]Man(b1-4)GlcNAc(b1-4)[Fuc(a1-6)]GlcNAc
# How it was run: as §1
# [11] = tested on: Gal(b1-4)GlcNAc(b1-2)Man(a1-3)[Gal(b1-4)GlcNAc(b1-2)Man(a1-6)]Man(b1-4)GlcNAc(b1-4)[Fuc(a1-6)]GlcNAc
# How it was run: as §1
# [12] = tested on: Gal(b1-4)GlcNAc(b1-2)Man(a1-6)Man(b1-4)GlcNAc(b1-4)GlcNAc
# How it was run: as §1
# [13] = tested on: Gal(b1-4)GlcNAc(b1-2)Man(a1-3)[Gal(b1-4)GlcNAc(b1-2)Man(a1-6)]Man(b1-4)GlcNAc(b1-4)GlcNAc
# How it was run: as §1
# [14] = tested on: Gal(b1-4)GlcNAc(b1-2)Man(a1-6)[Man(a1-3)]Man(b1-4)GlcNAc(b1-4)GlcNAc
# How it was run: as §1
# [15] = tested on: Gal(b1-4)GlcNAc(b1-3)Gal(b1-4)GlcNAc(b1-2)Man(a1-3)[Gal(b1-4)GlcNAc(b1-3)Gal(b1-4)GlcNAc(b1-2)Man(a1-6)]Man(b1-4)GlcNAc(b1-4)GlcNAc
# How it was run: as §1
# [16] = tested on: Gal(b1-4)GlcNAc(b1-3)Gal(b1-4)GlcNAc(b1-2)[Gal(b1-4)GlcNAc(b1-3)Gal(b1-4)GlcNAc(b1-6)]Man(a1-6)[Gal(b1-4)GlcNAc(b1-3)Gal(b1-4)GlcNAc(b1-2)Man(a1-3)]Man(b1-4)GlcNAc(b1-4)GlcNAc
# How it was run: as §1
# [17] = tested on: Gal(b1-4)GlcNAc(b1-2)Man(a1-3)Man(b1-4)GlcNAc(b1-4)GlcNAc
# How it was run: as §1
# [18] = tested on: Gal(b1-4)GlcNAc(b1-2)Man(a1-3)[GlcNAc(b1-2)Man(a1-6)]Man(b1-4)GlcNAc(b1-4)GlcNAc
# How it was run: as §1
# [19] = tested on: Gal(b1-4)GlcNAc(b1-3)Gal(b1-4)GlcNAc(b1-3)Gal(b1-4)GlcNAc(b1-3)Gal(b1-4)GlcNAc(b1-2)[Gal(b1-4)GlcNAc(b1-3)Gal(b1-4)GlcNAc(b1-3)Gal(b1-4)GlcNAc(b1-3)Gal(b1-4)GlcNAc(b1-6)]Man(a1-6)[Gal(b1-4)GlcNAc(b1-3)Gal(b1-4)GlcNAc(b1-3)Gal(b1-4)GlcNAc(b1-3)Gal(b1-4)GlcNAc(b1-2)Man(a1-3)]Man(b1-4)GlcNAc(b1-4)[Fuc(a1-6)]GlcNAc
# How it was run: as §1
substance,measurement,setting,value
"SpGH101 (Streptococcus pneumoniae), Q8DR60",glycan array binding signal (z-score),[1],-0.178
same,glycan array binding signal (z-score),[2],-0.069
AgI/II Vhelical-GFP (Streptococcus mutans),glycan array binding signal (z-score),[3],-0.18
same,glycan array binding signal (z-score),[4],-0.078
same,glycan array binding signal (z-score),[5],-0.092
same,glycan array binding signal (z-score),[6],0.214
LcI (Legionella pneumophila),glycan array binding signal (z-score),Gal(b1-4)GlcNAc(b1-2)Man,0.449
same,glycan array binding signal (z-score),[7],0.017
same,glycan array binding signal (z-score),[8],0.132
same,glycan array binding signal (z-score),[9],-0.212
same,glycan array binding signal (z-score),[10],0.132
Epa22,glycan array binding signal (z-score),[11],1.95
"Wza (Escherichia coli), P0A930",glycan array binding signal (z-score),[12],1.02
"SiiE (Salmonella typhimurium), A0A0H3NVH0",glycan array binding signal (z-score),[13],2.4
same,glycan array binding signal (z-score),[14],0.213
AgI/IIC123-GFP (Streptococcus mutans),glycan array binding signal (z-score),[7],-0.449
same,glycan array binding signal (z-score),[5],-0.015
same,glycan array binding signal (z-score),[15],3.9
same,glycan array binding signal (z-score),[16],-0.185
"BambL (Burhholderia ambifaria), Q0B4G1",glycan array binding signal (z-score),[17],-0.313
same,glycan array binding signal (z-score),[11],0.351
same,glycan array binding signal (z-score),[18],-0.301
Actinohivin (Actinomycete K97),glycan array binding signal (z-score),[6],0.097
same,glycan array binding signal (z-score),[19],-0.012
